Laboratory results: PubChem BioAssay AID504766 (The Scripps Research Institute Molecular Screening Center, 2011)
Out of some 340,000 compounds screened, about 3,400 (1%) were called active. Shown is part of a subset that was picked to be rich in actives. Unmarked numbers belong to inactive results.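 The calls were made as follows: active = inhibition above the mean over all tested compounds plus 3 SD (cut at about 4.2% in these data); inactive = the rest.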

Each compound was assayed against Nuclear receptor subfamily 0 group B member 1 (Homo sapiens) (UniProt P51843) (assay: relief of DAX1 transcriptional repression – cell-based, HEK293, Gal4-DAX1, luciferase luminescence, primary screen (AID 504766;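 also: 0% = DAX1-transfected cells with DMSO and 100% = empty-vector control cells with DMSO; inhibition shows as a rise in luminescence from relieved DAX1 repression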)). Settings: HEK293 Gal4-DAX1 luciferase reporter, at 6.75 µM, hits give high values.
Sequence of Nuclear receptor subfamily 0 group B member 1 (Homo sapiens) (P51843 207-470 limits assumed): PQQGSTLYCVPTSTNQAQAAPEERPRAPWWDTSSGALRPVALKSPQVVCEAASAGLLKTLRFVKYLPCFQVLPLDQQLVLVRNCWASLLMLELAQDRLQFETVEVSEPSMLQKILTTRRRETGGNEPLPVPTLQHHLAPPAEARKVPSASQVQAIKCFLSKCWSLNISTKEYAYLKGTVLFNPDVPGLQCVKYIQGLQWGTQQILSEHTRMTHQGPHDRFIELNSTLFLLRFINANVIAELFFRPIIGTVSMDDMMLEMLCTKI
Work on `N#CCCN1CCN(S(=O)(=O)c2ccc(S(=O)(=O)N3CCCC3)cc2)CC1` yielded an inhibition of 2.37%.
`COc1ccc(-n2nc(C(=O)NCC(=O)N3CCN(c4ccccc4OC)CC3)c3ccccc3c2=O)c(OC)c1` showed an inhibition of -1.07%.
`CNS(=O)(=O)c1ccc2c(c1)[nH]c(=S)n2C` gave an inhibition of 0.47%.
In the case of `COc1ccc(C(=O)Nc2nncs2)c(OC)c1`, the inhibition is reported as 5.95% (active).
`COc1ccc(C(C(=O)NCC2CCCO2)N(C(=O)Cn2nnc3ccccc32)c2ccc(NC(C)=O)cc2)cc1OC` (stereo not given) showed an inhibition of -0.65%.
For `S=C(NN=Cc1ccccn1)Nc1ccccn1`, the inhibition was -4.47%.
Compound `C[C@H](CO)N1C[C@H](C)[C@@H](CN(C)C(=O)c2cccc(F)c2)Oc2cc(-c3cncnc3)ccc2S1(=O)=O` has an inhibition of 1.05%.
`COc1ccc(NC(=O)CCC(=O)N2CCN(S(=O)(=O)c3ccc(C)cc3)CC2)c(OC)c1` gave an inhibition of -2%.
In the case of `COc1ccc(-c2nnc(SC(=O)N3c4ccccc4Sc4ccccc43)o2)cc1`, the inhibition is reported as -1.53%.
`COc1ccc(NC(=S)NCCNC(C)=O)cc1` was tested, and the inhibition was 4.78% (active).
`C[C@@H]1CN([C@@H](C)CO)C(=O)CCCn2nncc2CO[C@@H]1CN(C)S(=O)(=O)c1ccc(-c2ccccc2)cc1` showed an inhibition of 0.31%.
`Cc1ccc(NC(=O)c2sccc2C)cc1[N+](=O)[O-]` was tested, and the inhibition was 5.25% (active).
In the case of `COc1ccc(C(=O)NC(=S)NC2CCCCC2)cc1`, the inhibition is reported as 1.16%.
For `COc1ccc(Cn2c(=O)cc(C)[nH]c2=S)cc1`, the inhibition was 4.43% (active).
`CCOC(=O)c1cc2c(nc1NC(=S)Nc1ccccc1)CC(C)(CC)OC2` (stereo not given) was tested, and the inhibition was 0.77%.
`CCn1c(=O)c(=O)n(CC)c2cc(S(=O)(=O)N3CCc4ccccc43)ccc21` showed an inhibition of -1.26%.
For `COc1ccccc1-n1c(SCC(=O)Nc2ccc(Cl)cc2)nc(O)c(Cc2ccccc2)c1=O`, the inhibition was 1.11%.
`O=C(COC(=O)c1ccc(F)cc1)NCCCc1ccccc1` showed an inhibition of 1.34%.
With `CNS(=O)(=O)c1ccc(NC(=O)Nc2ccc3c(c2)OCO3)cc1` the inhibition was 4.23% (active).
For `CCOC(=O)c1cnn2c(SC)ncnc12`, the inhibition was 0.53%.
`COC(=O)c1ccccc1N=NNc1ccc([N+](=O)[O-])cc1` gave an inhibition of 2.03%.
Work on `CN(C)/C=C(/C(=O)c1ccc(Cl)cc1)S(=O)(=O)c1ccccc1` yielded an inhibition of -0.69%.
With `COC(=O)C[C@H]1C[C@@H]2c3cc(NC(=O)Nc4ccccc4)ccc3O[C@@H]2[C@@H](CO)O1` the inhibition was 2.2%.
With `CCOC(=O)c1cc(-c2sc(NC(=O)c3ccccc3)nc2C)n(-c2ccc(Br)cc2)n1` the inhibition was -0.34%.
In the case of `O=C(CN1CCN(c2ccccc2F)CC1)c1ccc2c(c1)OCO2`, the inhibition is reported as -0.06%.
Work on `COc1ccc([C@H]2N[C@]3(CCCN(CC4CCCCC4)C3=O)[C@H]3C(=O)N(C)C(=O)[C@@H]23)cc1` yielded an inhibition of 0.64%.
Compound `CCC1NC(=O)c2cccnc2-n2c1nc1ccc(C)cc1c2=O` (stereo not given) has an inhibition of 0.22%.
`CSc1ncnc2c1ncn2CCCNCC1CCCCC1` showed an inhibition of -0.19%.
`CC(=O)c1cccc(NC(=O)C2COc3ccccc3O2)c1` (stereo not given) gave an inhibition of 2.01%.
For `CN(CC(=O)O)C(=O)c1ccccc1`, the inhibition was 5.67% (active).
In the case of `CN(C)CCNc1ccc(-c2n[nH]c(=O)c3ccccc23)cc1[N+](=O)[O-]`, the inhibition is reported as 4.46% (active).
Work on `COc1ccc(-c2ccc(CN3C(C(C)C)C(=O)N(Cc4cn(CC5CCCCC5)nn4)CCS3(=O)=O)cc2)cn1` (stereo not given) yielded an inhibition of -0.57%.
`COc1ccc(OC)c(/C=C/C(=O)OCC(=O)Nc2ccc3c(c2)OCCO3)c1` gave an inhibition of 0.21%.
Compound `Cc1cc(C)cc(C(=O)NC(=S)Nc2ccc3[nH]c(=O)[nH]c3c2)c1` has an inhibition of -1.15%.
With `CC(Sc1nnnn1C)C(=O)NC(=O)NC1CCCCC1` (stereo not given) the inhibition was 4.23% (active).
In the case of `COc1ccc(S(=O)(=O)N2CCC(C(=O)NCCC(=O)NCCc3cccc(F)c3)CC2)cc1`, the inhibition is reported as 0.25%.
`COc1cc(/C=N/N2CCN(c3ccccc3)CC2)ccc1OC(C)=O` gave an inhibition of -0.26%.
Work on `Nc1cccc(-c2cc(-c3ccccc3)nc(-c3cccc(N)c3)n2)c1` yielded an inhibition of -0.66%.
`CCOc1ccc(NS(=O)(=O)c2ccc(C(=O)NCC3CCCO3)cc2)cc1` (stereo not given) was tested, and the inhibition was 0.78%.
Compound `O=C(Nc1sc2c(c1C(=O)O)CCC2)c1ccccc1F` has an inhibition of 0.36%.
`CCOC(=O)/C(C#N)=C/c1ccc(N2CCN(Cc3ccccc3)CC2)cc1` showed an inhibition of -0.11%.
In the case of `COC(=O)c1c(NC(=O)CN(c2ccc(C)c(C)c2)S(C)(=O)=O)sc2c1CCCC2`, the inhibition is reported as 0.52%.
In the case of `COc1ccc(/C=C2\N=C3CCCN3C2=O)cc1`, the inhibition is reported as 4.84% (active).
For `COc1ccc(NC(=O)CN2C(=O)CSC2=O)cc1`, the inhibition was 4.34% (active).
With `CC1CC(NC(=S)N(C)C)CC(C)(C)C1` (stereo not given) the inhibition was 1.5%.
Compound `Cc1cc(C(F)(F)F)c(C#N)c(SCC(=O)NC2CC2)n1` has an inhibition of -0.39%.
With `CCCOC(=O)c1ccc(N2C(=O)c3ccccc3C2=O)cc1` the inhibition was -0.27%.
`O=Cc1ccc(OCc2cn3ccccc3n2)cc1` was tested, and the inhibition was 7.12% (active).
`CSc1ncnc2c1ncn2CCCNCc1ccco1` gave an inhibition of 0.14%.
`O=C(O)CCn1c(Cc2ccccc2)nc2ccccc21` was tested, and the inhibition was 0.63%.
`CCN(C(=O)Nc1cccc2ccccc12)c1ccccc1` gave an inhibition of 0.32%.
`N#Cc1ccc(C2N=C(c3ccccc3)NO2)cc1` (stereo not given) was tested, and the inhibition was 4.58% (active).
For `O=C(c1cc(S(=O)(=O)N2CCOCC2)ccc1Cl)N1CCOCC1`, the inhibition was 0.61%.
Compound `CNC(=O)C[C@H]1C(=O)N(c2ccc(OC)cc2)C[C@@H]1Cc1ccccc1` has an inhibition of 0.14%.
`COc1ccc2nc(SCc3ccccc3)nc(C)c2c1` was tested, and the inhibition was 4.59% (active).
In the case of `O=C(NN=Cc1ccc2c(c1)CCC2)c1ccccc1O`, the inhibition is reported as 2.24%.
Compound `O=c1[nH]c2ccccc2n1C1CCN(CCOc2ccccc2)CC1` has an inhibition of -1.06%.
For `COc1ccc([C@H]2N[C@]3(CCCN(Cc4ccco4)C3=O)[C@H]3C(=O)N(C)C(=O)[C@@H]23)cc1`, the inhibition was 0.93%.
In the case of `N#CCCC(C#N)(c1cccnc1)N1CCOCC1` (stereo not given), the inhibition is reported as -0.32%.
`O=C(COc1ccccc1F)NNC(=O)c1cc(Br)ccc1Cl` was tested, and the inhibition was 0.63%.
